Experimental findings from PubChem BioAssay AID588591 (National Center for Advancing Translational Sciences (NCATS), 2011) are described below.

Values joined by “and” are separate entries in the source; they are usually repeats but may differ in a detail not shown here. Equal values may be shown once. Among all 390,000 compounds or so, about 4,700 (1.2%) were called active. Roughly 4% stayed inconclusive and do not appear here. Calls come from the whole dose curve; as a rule, active = well fitted inhibition curve with a large enough effect; inconclusive = small, poorly fitted or top-dose-only effect, or another doubt; inactive = no such curve, though single readings can be large or run the other way. What follows is part of a selection rich in actives, with near analogues and random picks from the rest. Where a call stands in place of a potency, no number is given. Some compounds were tested as several samples or in several runs, with calls that do not always agree.
Potency is the fitted concentration of half-maximal effect.

The target of this assay is DNA polymerase eta (Homo sapiens) (UniProt Q9Y253). Description: qHTS for Inhibitors of Polymerase Eta. Particulars: recombinant Pol eta, fluorescent DNA replication assay; series mostly up to 114 µM. An outline of the steps: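 Pol eta at 10 nM preincubated with compounds 15 min at room temperature; reaction started with fluorescent substrate (50 nM final) and read kinetically at 0 and 10 min.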
Chain of DNA polymerase eta (Homo sapiens) (Q9Y253 whole entry, looked up): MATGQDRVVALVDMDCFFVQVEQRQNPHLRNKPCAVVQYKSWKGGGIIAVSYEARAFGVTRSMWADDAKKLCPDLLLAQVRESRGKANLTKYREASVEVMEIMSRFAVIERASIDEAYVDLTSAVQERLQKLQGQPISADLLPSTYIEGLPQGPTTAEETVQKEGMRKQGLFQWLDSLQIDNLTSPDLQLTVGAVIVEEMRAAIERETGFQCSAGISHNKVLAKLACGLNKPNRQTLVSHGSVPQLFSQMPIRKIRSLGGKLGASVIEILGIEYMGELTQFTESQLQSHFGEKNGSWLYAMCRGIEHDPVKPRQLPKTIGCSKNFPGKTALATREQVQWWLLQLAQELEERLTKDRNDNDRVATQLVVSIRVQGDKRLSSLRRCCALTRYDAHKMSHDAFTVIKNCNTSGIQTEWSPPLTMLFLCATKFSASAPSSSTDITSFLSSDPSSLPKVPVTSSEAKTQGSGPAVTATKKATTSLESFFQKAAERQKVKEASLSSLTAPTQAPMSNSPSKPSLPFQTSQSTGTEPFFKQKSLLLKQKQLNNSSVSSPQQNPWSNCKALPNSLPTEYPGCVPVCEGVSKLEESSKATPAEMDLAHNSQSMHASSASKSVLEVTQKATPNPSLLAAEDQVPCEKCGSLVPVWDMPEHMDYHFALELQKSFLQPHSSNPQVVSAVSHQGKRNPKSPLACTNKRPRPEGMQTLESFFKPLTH
(qHTS replaces the single test concentration by a dilution series.)
For `CCC(=O)N1CCc2cc(S(=O)(=O)NC(Cc3ccccc3)C(=O)NCc3ccc(C)cc3)ccc21` (stereo not drawn), the Potency result is “inactive”.

Consider `O=C(CN1CCN(S(=O)(=O)/C=C/c2ccccc2)CC1)NC(=O)NCc1ccco1`, for which the Potency was 79.4 µM (active).

With `Cc1sc(C2C(C#N)=C(N)N(c3cccc(Cl)c3)C3=C2C(=O)CCC3)cc1CN1CCOCC1` (stereo not drawn), the Potency entry is “inactive”.

`CC(c1nnc(SCC(=O)Nc2sccc2C#N)n1-c1ccc(Cl)cc1)N(C)C` (stereo not drawn): the Potency entry is “inactive”.

Consider `COc1cc(OC)c(NC(=O)c2cc(S(=O)(=O)N3CCCC3)cn2C)cc1Cl`, for which the Potency entry was “inactive”.

Consider `Cc1cc2nc(-c3ccc(NC(=O)c4cc5ccccc5o4)cc3)oc2cc1C`, for which the Potency entry was “inactive”.

Take `O=C(c1ccc(O)cc1)c1ccc(C(=O)O)c(C(=O)O)c1`: the Potency was 39.8 µM (active).

Turning to `COc1ccc(CNC(=O)CSc2n[nH]c(-c3ccc(F)cc3)n2)cc1`, the Potency result was “inactive”.

In the case of `Cc1ccc(S(=O)(=O)/N=S(\C)C(C)C)cc1` (stereo not drawn), the Potency result is “inactive”.

Take `CCc1ccc(C2C(C(=O)Nc3ccccc3)=C(C)Nc3c(C(=O)Nc4ccc(C)cc4)cnn32)cc1` (stereo not drawn): the Potency entry was “inactive”.

Take `Cc1csc2nc(COC(=O)c3ccccc3NC(=O)c3ccccc3Cl)cc(=O)n12`: the Potency entry was “inactive”.

As for `COc1ccc(-c2nn3c(=O)cc(CN4CCN(C(=O)c5ccc(OC)c(OC)c5)CC4)nc3s2)cc1`, the Potency entry is “inactive”.

For the compound `CC(/C=C/C1(O)C(C)CC(=O)CC1(C)C)OC1OC(CO)C(O)C(O)C1O` (stereo not drawn), the Potency is 31.6 µM (active).

For `CCOc1ccc(NC(=O)Cn2c(C)ccc(C#N)c2=O)cc1`, the Potency entry is “inactive”.

In the case of `CC1=NN(c2ccc(Cl)c(C(=O)O)c2)C(=O)/C1=C/c1ccc(-c2ccccc2[N+](=O)[O-])o1`, the Potency is 20 µM (active).

Consider `C=CC1(C)CC(=O)C2(O)C(C)(O1)C(OC(C)=O)C(O)C1C(C)(C)CCC(O)C12C` (stereo not drawn), for which the Potency entry is “inactive”.

Regarding `CCc1ccccc1N1C(=O)CN(S(=O)(=O)CC)CC1(C)C(=O)NC1CCCCC1` (stereo not drawn), the Potency result was “inactive”.

For `O=C(CSc1nc(-c2cccc(F)c2)[nH]c1-c1ccccc1)Nc1ccc2c(c1)OCO2`, the Potency result is “inactive”.

As to `O=C(CN1CCCCCC1)Nc1ccc(Br)cc1[N+](=O)[O-]`, the Potency entry is “inactive”.

On to `CCOC(=O)C1CCCN(C(=O)c2ccc(CS(=O)(=O)c3ccc(Br)cc3)o2)C1` (stereo not drawn), for which the Potency entry was “inactive”.

With `COc1ccccc1CNC(=O)c1ccccc1NC(=O)c1nsc2ccccc12`, the Potency result was “inactive”.

`COc1ccc(CNC(=O)c2ccc3c(c2)nc2n3CCOC2)c(OC)c1`: the Potency entry was “inactive”.

Consider `Cc1noc(C)c1NC(=O)Nc1cccc2c1O[C@H](CN(C)C(=O)Nc1ccccc1)[C@@H](C)CN([C@H](C)CO)C2=O`, for which the Potency result is “inactive”.

Consider `CCOc1ccc(N(CC)S(=O)(=O)N2CCCC(C(=O)NCc3ccc(Cl)cc3)C2)cc1` (stereo not drawn), for which the Potency result is “inactive”.

Turning to `COc1ccccc1NC(=O)C(=O)c1cc(C)n(-c2ccccc2F)c1C`, the Potency entry is “inactive”.

Take `O=C(CC1Oc2ccc(Cl)cc2NC1=O)NCc1ccccc1` (stereo not drawn): the Potency result was “inactive”.

In the case of `O=C(O)c1ccc(Nc2nc(-c3ccccc3)c3cc(Br)ccc3n2)cc1`, the Potency result was “inactive”.

As for `COc1cc(Cl)c(NC(=O)C(NS(=O)(=O)c2cccs2)C(C)C)c(OC)c1` (stereo not drawn), the Potency entry was “inactive”.

On to `CC(=O)c1ccc(NC(=O)CSc2nnc(NC(=O)Nc3ccccc3)s2)cc1`, for which the Potency entry is “inactive”.

As to `CCN1CCN(c2cc(C)c3cc(NC(=O)c4cc(Cl)ccc4OC)ccc3n2)CC1`, the Potency entry is “inactive”.

Take `O=C(Nc1ccc2nc(SCC(=O)N3CCCc4ccccc43)sc2c1)c1ccc(F)cc1`: the Potency result is “inactive”.

Turning to `Cc1nn(Cc2ccc(F)cc2)c(C)c1NC(=O)c1cc(CC(C)C)on1`, the Potency entry is “inactive”.

In the case of `CCOc1cc(-c2nnc(SCC(=O)NC3CCCCC3)nc2-c2ccc(OC)c(OCC)c2)ccc1OC`, the Potency entry is “inactive”.

Turning to `Cc1nnc(SCC(=O)Nc2ccc(S(=O)(=O)Nc3ccc(Cl)nn3)cc2)s1`, the Potency is 20 µM (active).

`COC(=O)C1=C(C)NC2=C(C(=O)c3ccccc32)C1c1ccc(-c2ccc(C(=O)O)cc2)o1` (stereo not drawn): the Potency is 31.6 µM (active).

Turning to `COc1ccc2[nH]c3c(C)c4cc[n+](C)cc4c(C)c3c2c1`, the Potency is 1.12 µM (active).

With `Cc1ccc(NS(=O)(=O)c2ccc3c(c2)n(C)c(=O)c(=O)n3C)c(C)c1`, the Potency result is “inactive”.

For the compound `CC(=O)c1ccc(S(=O)(=O)Nc2ccc(-c3ccc4nncn4n3)cc2)cc1`, the Potency is 20 µM (active).

For the compound `Cc1ccc(NC(=O)CSc2nnc3[nH]c(=O)cc(C)n23)cc1Cl`, the Potency entry was “inactive”.

Regarding `CCc1ccc2ncc3c(-c4ccc(C)cc4)nn(CC(=O)NCc4ccccc4)c3c2c1`, the Potency entry was “inactive”.

With `CN1OC(COC(=O)c2ccc(Cl)cc2)CC1c1ccccc1` (stereo not drawn), the Potency entry is “inactive”.

As for `Cc1cc(C)cc(NC(=O)Cc2csc(C)n2)c1`, the Potency result is “inactive”.

On to `CCOC(=O)c1c(SCC(=O)Nc2cccc(C)c2C)nc(=O)[nH]c1C`, for which the Potency result was “inactive”.

`O=C(CCNC(=O)c1ccc([N+](=O)[O-])cc1)Nc1ccccc1N1CCOCC1`: the Potency entry was “inactive”.

As for `CC(C)C[C@H](NC(=O)[C@H](O)[C@H](N)Cc1ccccc1)C(=O)O`, the Potency result is “inactive”.

Turning to `COC(=O)c1ccccc1NC(=O)c1cc(-c2ccccc2O)no1`, the Potency result was “inactive”.

Consider `CCc1ccc(NC(=O)c2sc3nc4c(cc3c2N)CN(CC)CC4)cc1`, for which the Potency entry is “inactive”.

Turning to `O=S(=O)(NCCS(=O)(=O)N1CCN(c2ccccc2)CC1)c1ccc(Cl)cc1`, the Potency result was “inactive”.

For `CN(C(=O)CSc1nnc(NC(=O)Nc2ccccc2)s1)c1ccccc1`, the Potency entry is “inactive”.

For the compound `O=C(/C=C/c1ccc([N+](=O)[O-])o1)NNC(=O)c1ccc(F)cc1`, the Potency is 79.4 µM (active).

Consider `COc1cccc(-n2c(=O)c3c(C)c(C(=O)N(C)C)sc3n(Cc3cccc(C)c3)c2=O)c1`, for which the Potency result is “inactive”.

Turning to `CCCCC12CN3CC(C)(CN(C1)C3c1ccc(O)c(OC)c1)C2=O` (stereo not drawn), the Potency result is “inactive”.

Take `Cc1ccc(CNC(=O)CCc2c(C)nc3nc(CNC(=O)OC(C)(C)C)nn3c2C)cc1`: the Potency result is “inactive”.

Turning to `C=CCn1c(=S)[nH]c2scc(-c3ccco3)c2c1=O`, the Potency was 17.8 µM (active).

`CSC1=N/C(=C\C=C\c2cccs2)C(=O)S1`: the Potency is 17.8 µM (active).

In the case of `O=Cc1ccc(OCc2cn3ccccc3n2)cc1`, the Potency result was “inactive”.

`CN1C(=O)/C(=C/c2ccco2)SC1=Nc1cccc(C(=O)O)c1`: the Potency was 35.5 µM (active).

As for `CC(C)(CNC(=O)c1ccc(Cl)c(S(=O)(=O)N2CCc3ccccc3C2)c1)N1CCOCC1`, the Potency entry was “inactive”.

Consider `COc1ccc(OCC(=O)Nc2cccc(C(=O)OCc3cc(=O)n4nc(C)sc4n3)c2)cc1`, for which the Potency result is “inactive”.

As for `CSc1ccc(CCNC(=O)c2cnn(-c3ccccc3)c2-n2cccc2)cc1`, the Potency entry is “inactive”.

For `CCc1ccc2nc3sc(C(=O)Nc4nnc(CC)s4)c(N)c3cc2c1`, the Potency was 50.1 µM (active).

On to `CC1CCN(c2ccc(C(=O)Nc3nnc(C4CC4)s3)cc2[N+](=O)[O-])CC1`, for which the Potency entry is “inactive”.

Consider `Cc1ccccc1CNC(=O)CSc1nnc(C)c2c(C)n(-c3ccccc3)nc12`, for which the Potency result is “inactive”.

With `O=C(NCCCO)C(=O)Nc1c2c(nn1-c1ccc(F)cc1)CSC2`, the Potency entry was “inactive”.

Turning to `O=C(CSc1nc2nccnc2c(=O)n1CCc1c[nH]c2ccccc12)Nc1ccccc1F`, the Potency entry is “inactive”.

For the compound `Cc1ccccc1CS(=O)(=O)CC1Nc2ccc(C(=O)NCc3ccc(Cl)cc3)cc2NC1=O` (stereo not drawn), the Potency result was “inactive”.

Take `CCN(CC)CCOc1ccc2c(c1)C(=NNC(=O)c1ccccn1)c1cc(OCCN(CC)CC)ccc1-2`: the Potency was 22.4 µM (active).

On to `COc1ccc(CCNC(=O)CCCn2c(=O)c3ccccc3n(Cc3ccc(C)cc3)c2=O)cc1OC`, for which the Potency entry is “inactive”.

Regarding `CCc1ccc2oc(-c3ccc(NC(=O)c4cc5ccccc5o4)cc3)nc2c1`, the Potency result was “inactive”.

As to `Cc1c(CC(=O)N2CCN(C(=O)C3COc4ccccc4O3)CC2)c(=O)oc2c(O)c(O)ccc12` (stereo not drawn), the Potency was 2 µM (active).

On to `Cc1ccc(CN2CCC(CNC(=O)c3cnn(-c4ccccc4Cl)c3C3CCN(C(=O)OC(C)(C)C)CC3)CC2)cc1`, for which the Potency result was “inactive”.

Take `Cc1cccc(C(=O)NC(=S)N2CCN(c3ccc([N+](=O)[O-])cc3)CC2)c1`: the Potency result was “inactive”.

As to `CC1CN(C(=O)N2CCC(C(=O)NCc3cccs3)CC2)c2ccccc2O1` (stereo not drawn), the Potency entry was “inactive”.

As to `CCN1CCN(C(c2ccc(C)cc2)c2c(O)cc(C)n(Cc3ccco3)c2=O)CC1` (stereo not drawn), the Potency result is “inactive”.

As for `CC(C)(C)c1ccc(C(=O)NCC(c2ccco2)S(=O)(=O)c2ccc(F)cc2)cc1` (stereo not drawn), the Potency result is “inactive”.

For `COc1ccc(C2C(=O)N(C3CCCCC3)CC(=O)N2Cc2ccccc2Cl)cc1OC` (stereo not drawn), the Potency entry was “inactive”.

On to `CC(=O)c1ccc(NC(=O)CCc2nnc3ccc(NCc4ccco4)nn23)cc1`, for which the Potency entry was “inactive”.

For `COc1ccccc1NC(=O)CN1C(=O)c2ccccc2Sc2ccc(C(=O)N3CCCC3)cc21`, the Potency is 79.4 µM (active).

Turning to `Cc1nc2c(c(C)nn2-c2ccccc2)c(C)c1CCC(=O)NCCc1ccc(Cl)cc1`, the Potency result is “inactive”.

On to `Cc1nc2nc(SCC(=O)NCc3ccco3)nn2c(C)c1Cc1ccccc1`, for which the Potency is 44.7 µM (active).

In the case of `COc1cc([C@H](Cc2ccccc2)NC(C)=O)oc(=O)c1`, the Potency is 20 µM (active).

In the case of `Cc1c(Cl)cnc(NC(=O)COC(=O)C2CCCC2)c1Cl`, the Potency is 35.5 µM (active).

Regarding `NC(=O)c1c(NC(=O)CSc2nnc(-c3ccco3)n2N)sc2c1CCCC2`, the Potency is 12.6 µM (active).

With `CO/N=C(\C(=O)N[C@@H]1C(=O)N2C(C(=O)O)=C(COC(C)=O)CS[C@H]12)c1csc(N)n1` (stereo in doubt), the Potency entry was “inactive and 20 µM (active) and 28.2 µM (active)”.

Consider `CCOCCCn1c(SCC(=O)Nc2ccc(CC)cc2)nc2ccccc2c1=O`, for which the Potency result was “inactive”.

As for `O=C(c1ccc(CS(=O)(=O)c2ccccc2)o1)N1CCN(c2ccccc2)CC1`, the Potency is 50.1 µM (active).

Consider `Cc1ccc(-c2cn3c(n2)sc2cc(C(=O)NCc4cccs4)ccc23)c(C)c1`, for which the Potency result is “inactive”.

With `CCc1ccc(CNCc2c(C(=O)O)n(Cc3ccc(F)cc3Cl)c3cc(OC)ccc23)cc1`, the Potency result was “inactive”.
